The values below come from the supplement of paper PMC13380429.

Experiment [1] relates to Vero E6 infected with SARS-CoV-2. The experiment can be described thus: morphology score (similarity to uninfected cells); higher = more like uninfected cells. Particulars: 24 h.
Experiment [2] has the same test system. The experiment can be described thus: SARS-CoV-2 infection rate relative to infected DMSO; higher = more infection, active = 60 or less. The conditions noted are these: 24 h.

As for `COC(=O)[C@H](CC(C)C)NC(=O)[C@@H](N)CC(C)C` [leucylleucine-methyl-ester] (10 µM), the morphology score in experiment [1] turned out to be 0.113. Further, the SARS-CoV-2 infection rate in experiment [2] is 99.5% (inactive).

`COc1cc(Oc2ccnc3cc(OC)c(OC)cc23)ccc1NC(=O)NC(C)c1nccs1` (stereo not drawn) (10 µM): the morphology score in experiment [1] was found to be 0.332. In experiment [2], the SARS-CoV-2 infection rate is 101% (inactive).

In experiment [1], `CCN(CC)CCOC(=O)c1cc(Cl)c(N)cc1OC` (10 µM) came in with a morphology score of 0.128. Further, the SARS-CoV-2 infection rate in experiment [2] is 104% (inactive).

Regarding `CCCN1CCC[C@@H]2Cc3nc(N)ncc3C[C@H]21` [quinelorane] (10 µM), the morphology score in experiment [1] was 0.13. The SARS-CoV-2 infection rate in experiment [2] is 106% (inactive).

Regarding `CC[C@]1(O)C[C@H]2CN(CCc3c([nH]c4ccccc34)[C@@](C(=O)OC)(c3cc4c(cc3OC)N(C=O)[C@H]3[C@@](O)(C(=O)OC)[C@H](OC(C)=O)[C@]5(CC)C=CCN6CC[C@]43[C@@H]65)C2)C1` [Vincristine (sulfate)] (10 µM), the morphology score in experiment [1] was -0.036. Besides, the SARS-CoV-2 infection rate in experiment [2] is 101% (inactive).

As to `O=C(O)c1ccc2c(c1)C(=O)N(c1cccc(Oc3ccc([N+](=O)[O-])cc3)c1)C2=O` (10 µM), the morphology score in experiment [1] turned out to be 0.173. Further, in experiment [2], the SARS-CoV-2 infection rate was 99.5% (inactive).

`Cc1cc(Nc2cc(N3CCN(C)CC3)nc(Sc3ccc(NC(=O)C4CC4)cc3)n2)n[nH]1` [tozasertib] (10 µM) gave a morphology score in experiment [1] of 0.292. In addition, in experiment [2], the SARS-CoV-2 infection rate is 119% (inactive).

The molecule `CC(C)(C)c1ccc(CN(Cc2cccc(OCC(=O)O)c2)S(=O)(=O)c2cccnc2)cc1` [evatanepag] (10 µM) returned a morphology score in experiment [1] of -0.0093. The SARS-CoV-2 infection rate in experiment [2] is 97.5% (inactive).

In experiment [1], `C[C@@H]1C(=O)O[C@H]2C[C@@]34[C@H]5C[C@@H](C(C)(C)C)[C@]36[C@@H](OC(=O)[C@@H]6O)O[C@@]4(C(=O)O5)[C@]21O` [Ginkgolide A] (10 µM) showed a morphology score of -0.0141. The SARS-CoV-2 infection rate in experiment [2] is 114% (inactive).

The molecule `Cc1cnc(-c2ccccc2C(C)C)nc1NCc1ccc(-n2ccnn2)cc1` (10 µM) yielded a morphology score in experiment [1] of 0.0189. Also, the SARS-CoV-2 infection rate in experiment [2] is 101% (inactive).

Molecule `CC(C)[C@@H](CS(=O)(=O)C(C)C)N1C(=O)[C@@](C)(CC(=O)O)C[C@H](c2cccc(Cl)c2)[C@H]1c1ccc(Cl)cc1` (10 µM) yielded a morphology score in experiment [1] of -0.12. Further, the SARS-CoV-2 infection rate in experiment [2] was 114% (inactive).

In experiment [1], `CN(C)C(=O)Oc1cc(OC(=O)N(C)C)cc(C(O)CNC(C)(C)C)c1` (stereo not drawn) [bambuterol] (10 µM) showed a morphology score of -0.145. For the same molecule, the SARS-CoV-2 infection rate in experiment [2] was 114% (inactive).

In experiment [1], `Oc1c(CN2CCCC2)cc(COCc2ccccc2)c2cccnc12` (10 µM) gave a morphology score of 0.0259. Moreover, in experiment [2], the SARS-CoV-2 infection rate was 104% (inactive).

In experiment [1], `CC(C)n1nc(-c2ccc3oc(N)nc3c2)c2c(N)ncnc21` (0.833333 µM) came in with a morphology score of -0.0142. The SARS-CoV-2 infection rate in experiment [2] was 102% (inactive).

On to `O=c1n(CCCN2CCN(c3cccc(Cl)c3)CC2)nc2ccccn12` [trazodone] (10 µM), for which, in experiment [1], the morphology score is -0.132. In experiment [2], the SARS-CoV-2 infection rate was 116% (inactive).

With `CCCCCCCCCCCCCCCC(=O)O[C@@H]1[C@@H](O)[C@@H](O)[C@@H]([C@H](NC(=O)[C@@H]2C[C@@H](CCC)CN2C)[C@H](C)Cl)O[C@@H]1SC` [clindamycin-palmitate] (10 µM), the morphology score in experiment [1] stood at 0.0793. Also, the SARS-CoV-2 infection rate in experiment [2] is 108% (inactive).

For `Cc1ccnc2c1CCCC2C(N)=S` (stereo not drawn) [isotiquimide] (10 µM), the morphology score in experiment [1] stood at 0.0559. Moreover, in experiment [2], the SARS-CoV-2 infection rate was 113% (inactive).

Turning to `[Cl][Ti][Cl].c1cc[cH-]c1.c1cc[cH-]c1` [titanocene-dichloride] (10 µM), the morphology score in experiment [1] is 0.163. Further, the SARS-CoV-2 infection rate in experiment [2] is 84% (inactive).

In experiment [1], `C=C1CCN([C@H](C)[C@](O)(Cn2cncn2)c2ccc(F)cc2F)CC1` [efinaconazole] (10 µM) had a morphology score of 0.162. Besides, the SARS-CoV-2 infection rate in experiment [2] is 92% (inactive).

In experiment [1], `C[C@@](Cc1ccc(O)c(O)c1)(NN)C(=O)O` [carbidopa] (10 µM) yielded a morphology score of -0.0523. In addition, the SARS-CoV-2 infection rate in experiment [2] is 100% (inactive).

Molecule `CC(=O)[C@]1(N)Cc2c(O)c3c(c(O)c2[C@@H](O[C@H]2C[C@H](O)[C@H](O)CO2)C1)C(=O)c1ccccc1C3=O` [amrubicin] (0.833333 µM) yielded a morphology score in experiment [1] of 0.065. In addition, in experiment [2], the SARS-CoV-2 infection rate is 92.5% (inactive).

As for `O=C(O)c1cc(-c2ccccc2)nc2ccccc12` [cinchophen] (10 µM), the morphology score in experiment [1] is 0.0922. Moreover, the SARS-CoV-2 infection rate in experiment [2] was 104% (inactive).

For `CC1(COc2ccc(CC3SC(=O)NC3=O)cc2)CCCCC1` (stereo not drawn) [ciglitazone] (10 µM), in experiment [1], the morphology score was 0.036. In addition, the SARS-CoV-2 infection rate in experiment [2] was 110% (inactive).

`Cc1nnc(-c2ccc3occ(-c4ccc([S+](C)[O-])cc4)c3c2)o1` (stereo not drawn) (10 µM) returned a morphology score in experiment [1] of -0.00242. Besides, the SARS-CoV-2 infection rate in experiment [2] was 92.5% (inactive).

With `Cc1ccc(NCCCc2ccccc2)c(N)c1` [NFKB-activation-inhibitor-II] (10 µM), in experiment [1], the morphology score turned out to be 0.238. For the same molecule, the SARS-CoV-2 infection rate in experiment [2] is 102% (inactive).

For `Cc1csc(S(=O)(=O)N(CC(C)C)c2cc3c(cc2OCc2ccc(C(=O)O)cc2)CCC3)n1` (10 µM), the morphology score in experiment [1] is -0.0439. Moreover, in experiment [2], the SARS-CoV-2 infection rate is 107% (inactive).

In turn, `Clc1ccc(CSC(Cn2ccnc2)c2ccc(Cl)cc2Cl)cc1` (stereo not drawn) [sulconazole] (10 µM) had a morphology score in experiment [1] of -0.0348. Further, the SARS-CoV-2 infection rate in experiment [2] is 110% (inactive).

Take `O=C(NNc1ccccc1)c1ccncc1` [plurisin-1] (10 µM): in experiment [1], the morphology score was -0.14. Further, in experiment [2], the SARS-CoV-2 infection rate is 108% (inactive).

With `OC[C@H]1O[C@H](O[C@]2(CCl)O[C@H](CCl)[C@@H](O)[C@@H]2O)[C@H](O)[C@@H](O)[C@H]1Cl` [sucralose] (10 µM), the morphology score in experiment [1] came out at 0.0888. The SARS-CoV-2 infection rate in experiment [2] was 97% (inactive).
